Composite z-score and z-score data for 6 molecules are collected here from PubChem BioAssay.

The subject of test [1] is Plasmodium falciparum Sir2 (PF13_0152, Sir2A). The experiment in a line: Plasmodium falciparum Sir2A binding compounds – biochemical, small-molecule microarray, 635 nm fluorescence, primary screen (AID 1098).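 Also: score merges spot fluorescence intensity with its signal-to-noise ratio.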 The conditions noted are these: fluorescence 635 nm, higher = more signal.
Test [2] in a line: probe aDKK1 binding to arrayed compounds – biochemical, biotinylated probe, 635/667 nm fluorescence, primary screen (AID 1099).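 Also: score merges 667nm spot fluorescence with signal to noise across triplicate slides.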 The conditions noted are these: small-molecule microarray, higher = more signal.
Test [3] is described as follows: probe aCHRDL2 binding to arrayed compounds – biochemical, biotinylated probe, 635/667 nm fluorescence, primary screen (AID 1100). As to conditions: small-molecule microarray, higher = more signal.
The nature of test [4]: change in splice reporter luminescence, either direction, cell-based, HEK293, spliceosome inhibition project, primary screen (AID 1101).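 Also: HEK293 cells carrying a splicing-competent luciferase reporter gene; test concentration not given here.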 As to conditions: HEK293 splicing luciferase reporter, 24 h, higher = more signal, called active from +8 up or from −8 down. On the technique in general: Reporter assays use an easily measured gene product as a stand-in for the process of interest.

For test [5], the target named is Fibroblast growth factor 10 (Homo sapiens) (UniProt O15520). The experiment in a line: compounds binding fibroblast growth factor 10 – biochemical, small-molecule microarray, 635 nm fluorescence, primary screen (AID 1102). As to conditions: FGF10 binding, fluorescence 635 nm, higher = more signal.
Fibroblast growth factor 10 (Homo sapiens), sequence (O15520 whole entry, looked up): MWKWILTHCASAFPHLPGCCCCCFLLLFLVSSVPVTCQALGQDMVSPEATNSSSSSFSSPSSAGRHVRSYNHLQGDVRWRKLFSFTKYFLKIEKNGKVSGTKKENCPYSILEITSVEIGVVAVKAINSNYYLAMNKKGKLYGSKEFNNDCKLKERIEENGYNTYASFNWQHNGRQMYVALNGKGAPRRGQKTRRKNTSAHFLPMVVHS
Test [6] relates to glycogen synthase kinase-3 (GSK3A per assay name; protocol says GSK3B). The experiment in a line: compounds binding glycogen synthase kinase-3 – biochemical, small-molecule microarray, 635 nm fluorescence, GSK3A, primary screen (AID 1103). Also: the record names both GSK3A and GSK3B. As to conditions: fluorescence 635 nm, higher = more signal.
Test [7] deals with Epidermal growth factor receptor (Homo sapiens) (UniProt P00533). The experiment in a line: compounds binding epidermal growth factor receptor – biochemical, small-molecule microarray, 635 nm fluorescence, primary screen (AID 1104).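 Also: score merges 667 nm emission intensity with spot signal to noise over triplicate slides.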 The conditions noted are these: EGFR binding, higher = more signal.
Epidermal growth factor receptor (Homo sapiens), sequence (P00533 whole entry, looked up): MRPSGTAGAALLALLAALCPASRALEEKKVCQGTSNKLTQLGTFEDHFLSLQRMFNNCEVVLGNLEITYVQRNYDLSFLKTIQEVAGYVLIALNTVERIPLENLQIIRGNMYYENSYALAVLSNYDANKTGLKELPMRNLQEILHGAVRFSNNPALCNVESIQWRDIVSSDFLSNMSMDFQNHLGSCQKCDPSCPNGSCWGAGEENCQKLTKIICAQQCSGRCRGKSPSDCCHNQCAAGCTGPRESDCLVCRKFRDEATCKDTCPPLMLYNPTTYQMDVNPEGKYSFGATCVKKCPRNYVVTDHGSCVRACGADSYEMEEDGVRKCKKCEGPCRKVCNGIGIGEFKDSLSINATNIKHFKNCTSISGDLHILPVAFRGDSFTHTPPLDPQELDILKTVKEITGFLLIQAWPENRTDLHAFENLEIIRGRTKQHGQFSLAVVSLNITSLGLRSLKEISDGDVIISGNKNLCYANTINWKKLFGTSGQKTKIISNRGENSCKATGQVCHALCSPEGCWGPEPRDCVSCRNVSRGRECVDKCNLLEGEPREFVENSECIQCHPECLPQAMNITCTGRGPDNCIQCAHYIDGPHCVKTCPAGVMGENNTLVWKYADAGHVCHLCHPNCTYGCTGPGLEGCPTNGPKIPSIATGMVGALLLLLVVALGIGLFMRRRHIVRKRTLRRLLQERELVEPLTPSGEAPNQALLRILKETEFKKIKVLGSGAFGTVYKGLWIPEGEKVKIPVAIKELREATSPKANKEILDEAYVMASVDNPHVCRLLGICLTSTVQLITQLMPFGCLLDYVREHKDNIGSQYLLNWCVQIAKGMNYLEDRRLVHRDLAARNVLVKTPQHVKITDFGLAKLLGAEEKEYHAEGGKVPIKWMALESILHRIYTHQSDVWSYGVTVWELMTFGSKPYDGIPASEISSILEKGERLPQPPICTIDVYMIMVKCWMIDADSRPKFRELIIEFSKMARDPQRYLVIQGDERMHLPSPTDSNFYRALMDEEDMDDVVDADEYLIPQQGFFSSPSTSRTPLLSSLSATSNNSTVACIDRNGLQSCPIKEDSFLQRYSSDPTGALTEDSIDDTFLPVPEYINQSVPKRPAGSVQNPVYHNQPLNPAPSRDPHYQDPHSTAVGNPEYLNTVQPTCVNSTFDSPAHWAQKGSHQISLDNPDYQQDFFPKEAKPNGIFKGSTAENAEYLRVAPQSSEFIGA
For test [8], the target named is Follistatin-related protein 3 (Homo sapiens) (UniProt O95633). The experiment in a line: compounds binding follistatin-related protein 3 – biochemical, small-molecule microarray, 635 nm fluorescence, primary screen (AID 1105).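 Also: score merges emission near 667 nm and signal to noise per printed spot across three slides.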 As to conditions: FSTL3 binding, higher = more signal.
Follistatin-related protein 3 (Homo sapiens), sequence (O95633 whole entry, looked up): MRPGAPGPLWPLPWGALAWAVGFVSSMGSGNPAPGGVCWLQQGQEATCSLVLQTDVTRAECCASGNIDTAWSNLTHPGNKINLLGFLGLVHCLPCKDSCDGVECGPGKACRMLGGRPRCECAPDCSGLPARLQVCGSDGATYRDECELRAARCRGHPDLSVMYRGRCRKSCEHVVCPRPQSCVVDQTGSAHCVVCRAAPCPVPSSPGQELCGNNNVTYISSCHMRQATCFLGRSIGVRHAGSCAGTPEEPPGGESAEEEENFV
In test [9] the target is Dickkopf-related protein 1 (Homo sapiens) (UniProt O94907). The experiment in a line: small molecules binding DKK1 protein – biochemical, small-molecule microarray, 635 nm fluorescence scan, primary screen (AID 1106).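 Also: score merges emission near 667 nm with signal to noise over three replicate slides.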 The conditions noted are these: higher = more signal.
Dickkopf-related protein 1 (Homo sapiens), sequence (O94907 whole entry, looked up): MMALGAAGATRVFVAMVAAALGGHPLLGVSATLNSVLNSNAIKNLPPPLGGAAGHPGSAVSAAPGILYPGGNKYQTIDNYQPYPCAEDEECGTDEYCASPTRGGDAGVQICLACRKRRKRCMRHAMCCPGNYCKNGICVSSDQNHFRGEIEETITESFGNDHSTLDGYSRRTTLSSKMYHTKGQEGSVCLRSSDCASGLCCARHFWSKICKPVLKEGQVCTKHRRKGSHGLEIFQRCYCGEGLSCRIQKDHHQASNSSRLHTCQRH
Test [10] has as its system Inhibin beta A chain (activin A). Nature of the test: small molecules binding activin A – biochemical, small-molecule microarray, 635 nm fluorescence scan, primary screen (AID 1107).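 Also: mouse activin A protein probed at 4.33 µg/mL on printed slides; score merges bound-protein fluorescence near 667 nm with spot signal-to-noise.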 The conditions noted are these: INHBA, higher = more signal.
Test [11] deals with Human papillomavirus type 1a protein E7 (residues 44-93). Nature of the test: small molecules binding HPV E7 44-93 – biochemical, small-molecule microarray, residues 44-93, 635 nm fluorescence, primary screen (AID 1108).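 Also: E7 fragment applied at 1 µg/mL in TBST for 1 h at 4 C; score combines spot fluorescence with its signal to noise ratio.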 The conditions noted are these: fluorescence 635 nm, higher = more signal.
A short description of test [12]: hepatitis C replication reporter changes, two-sided – Huh7 cells, luciferase reporter, HCV replication inhibitor project, primary screen (AID 1109).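 Also: huh7 hepatoma cells harbouring a luciferase neomycin HCV replicon reporter; luciferase luminescence as measure of HCV replicon replication; test concentration not given here.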 As to conditions: Huh7 HCV replicon luciferase reporter, 48 h; higher = more signal.
Test [13] has as its target Left-right determination factor 2 (Homo sapiens) (UniProt O00292). The experiment in a line: small molecules binding LEFTY2 protein – biochemical, small-molecule microarray, 635 nm fluorescence scan, primary screen (AID 1110). As to conditions: higher = more signal.
Test [14] deals with Calmodulin-1 (Homo sapiens) (UniProt P0DP23). Nature of the test: small molecules binding calmodulin-1 with EGTA – biochemical, small-molecule microarray, Cy5-labelled CALM1, profiling panel (AID 1111).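 Also: labelled calmodulin applied in Tris saline Tween buffer holding calcium plus EGTA and DTT.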 As to conditions: Cy5-CALM1 binding fluorescence, higher = more signal.
Test [15] shares this target. Nature of the test: small molecules binding Ca-loaded calmodulin-1 – biochemical, small-molecule microarray, Cy5-labelled CALM1, plus calcium, artefact control for SMM control-protein annotation, profiling panel (AID 1112).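 Also: score merges spot fluorescence with signal to noise from triplicate slides.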 The conditions noted are these: Cy5-CALM1 binding fluorescence, higher = more signal.
A short description of test [16]: probe aWnt5a binding to arrayed compounds – biochemical, biotinylated probe, 635/667 nm fluorescence, primary screen (AID 1113).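 Also: score merges 667 nm fluorescence intensity with signal-to-noise per printed feature.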 As to conditions: small-molecule microarray, higher = more signal.
Test [17] in a line: probe aShh binding to arrayed compounds – biochemical, biotinylated probe, 635/667 nm fluorescence, primary screen (AID 1114).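 Also: probe is biotin-labelled aShh protein from a stem cell growth factor screen; measures binding of labelled protein to compounds printed on the slide; score merges feature fluorescence at 667 nm with signal-to-noise.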 As to conditions: small-molecule microarray, higher = more signal.
A short description of test [18]: probe aNog binding to arrayed compounds – biochemical, biotinylated probe, 635/667 nm fluorescence, primary screen (AID 1115).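 Also: probe is biotinylated aNog protein used at 0.15 µg/mL for 1 h at 4 C; z-score combines 667 nm fluorescence of each spot with its signal to noise.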 As to conditions: small-molecule microarray, higher = more signal.
The target in test [19] is Torsin-1A-interacting protein 1 (Homo sapiens) (UniProt Q5JTV8). The experiment in a line: compound microarray binding of lysate hLAP1 – cell lysate, small-molecule microarray, COS7 lysate, 635/667 nm fluorescence, primary screen (AID 1116). The conditions noted are these: 635 nm fluorescence, higher = more signal.
Torsin-1A-interacting protein 1 (Homo sapiens), sequence (Q5JTV8 whole entry, looked up): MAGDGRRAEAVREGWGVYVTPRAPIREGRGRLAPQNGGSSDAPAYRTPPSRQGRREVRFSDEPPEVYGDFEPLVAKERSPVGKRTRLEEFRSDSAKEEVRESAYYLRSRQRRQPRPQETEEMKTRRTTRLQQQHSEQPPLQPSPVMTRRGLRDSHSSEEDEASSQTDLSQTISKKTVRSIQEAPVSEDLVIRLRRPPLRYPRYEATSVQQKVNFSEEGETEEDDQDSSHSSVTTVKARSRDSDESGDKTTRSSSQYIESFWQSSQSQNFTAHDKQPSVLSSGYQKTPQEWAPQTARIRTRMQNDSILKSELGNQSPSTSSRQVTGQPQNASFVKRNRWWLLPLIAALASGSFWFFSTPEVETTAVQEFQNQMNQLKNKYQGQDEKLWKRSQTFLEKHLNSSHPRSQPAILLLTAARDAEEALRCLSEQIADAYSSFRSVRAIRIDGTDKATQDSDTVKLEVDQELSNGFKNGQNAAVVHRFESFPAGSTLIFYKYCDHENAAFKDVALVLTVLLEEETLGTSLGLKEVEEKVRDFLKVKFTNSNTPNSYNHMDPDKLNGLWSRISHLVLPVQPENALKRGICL
Test [20] deals with Alpha-bungarotoxin (Bungarus multicinctus) (UniProt P60615). Nature of the test: compounds binding labelled alpha-BTX control protein – biochemical, small-molecule microarray, Alexa647 label, 635/667 nm fluorescence, artefact control for SMM control protein annotation, profiling panel (AID 1117). The conditions noted are these: alpha-BTX-A647 binding fluorescence, higher = more signal.
Alpha-bungarotoxin (Bungarus multicinctus), sequence (P60615 whole entry, looked up): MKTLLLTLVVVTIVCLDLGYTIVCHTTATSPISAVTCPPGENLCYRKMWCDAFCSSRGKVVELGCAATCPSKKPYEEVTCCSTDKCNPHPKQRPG

Structures are written as SMILES. Calls of active or inactive are those of the source.

Left-right determination factor 2 (Homo sapiens), sequence (O00292 whole entry, looked up): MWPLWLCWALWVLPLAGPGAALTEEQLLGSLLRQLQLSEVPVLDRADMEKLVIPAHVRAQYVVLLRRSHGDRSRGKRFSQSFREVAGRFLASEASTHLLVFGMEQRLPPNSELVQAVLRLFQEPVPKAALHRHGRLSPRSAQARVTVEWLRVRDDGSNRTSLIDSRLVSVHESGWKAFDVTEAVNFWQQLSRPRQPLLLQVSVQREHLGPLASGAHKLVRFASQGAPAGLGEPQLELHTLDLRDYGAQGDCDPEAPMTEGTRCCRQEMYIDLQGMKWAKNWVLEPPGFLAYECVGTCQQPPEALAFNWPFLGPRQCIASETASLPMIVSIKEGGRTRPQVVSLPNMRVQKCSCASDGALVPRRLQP

Turning to `COc1ccc(CCNC(=O)[C@@]2(Cc3ccccc3I)c3ccccc3C(=O)N(Cc3ccccc3Cl)[C@H]2c2ccc(CO)cc2)cc1`, the composite z-score was 1.79 in test [1]; 0.316 in test [2]; 0.646 in test [3]; 0.202 in [5]; -0.181 in test [6]; -0.662 in test [7]. In addition, the composite z-score in [8] is -0.407; in test [9], -0.735; in test [10], 0.0137; in test [11] it was -0.542; in test [13], -0.818; in test [14], 0.331. The composite z-score was 0.354 in [15]; 0.0718 in test [16]; 0.235 in test [17]; 0.371 in [18]; 0.589 in [19]; -0.0759 in [20]. Further, the results for the z-score in test [4] and in test [12] were -1.55 (inactive) and -2.44, respectively.
As to `COc1cc(NN2C(C(O)c3ccccc3)C=CC3C(=O)N(C)C(=O)C32)cc(OC)c1OC` (stereo not given), the composite z-score in [1] stood at 0.618; in test [2], 0.195; in test [3] it was 0.8; in test [5], 0.422; in [6], 0.843; in [7] it was 0.187. Also, the composite z-score in test [8] is 0.362; in test [9], -0.186; in test [10] it was 0.784; in test [11], 1.35; in test [13], 0.222; in [14] it was 0.533. The composite z-score in test [15] was -0.171; in test [16] it was 0.0437; in test [17], 0.151; in [18] it was 0.521; in test [19], 0.891; in test [20], 0.544. For the same molecule, the z-score in test [4] was -0.676 (inactive); in test [12], -0.928.
Regarding `CCCCNC(=O)c1ccc(C#C[Si](C(C)C)(C(C)C)C(C)C)c(OC(C)=O)c1`, the composite z-score in [1] was 0.28; in [2], -0.0188; in [3], -0.539; in [5], 0.832; in [6], 0.807; in [7], 1.36. Moreover, the composite z-score in [8] was 1.49; in [9] it was 0.784; in test [10], 1.59; in [11], 1.09; in test [13] it was 0.785; in [14], 0.367. Besides, the composite z-score was -0.48 in [15]; -0.0977 in test [16]; -0.2 in [17]; -0.216 in test [18]; 0.15 in test [19]; 2.24 in test [20]. Moreover, the figures for the z-score in test [4] and in test [12] were -0.831 (inactive) and -1.13, respectively.
In the case of `C=CCC(OC(C)=O)[C@@H]1[C@@H](N(Cc2cccc3ccccc23)C(=O)c2cccc3ccccc23)c2cc(OCCCO)ccc2N1C(=O)c1ccc2ccccc2c1` (stereo not given in full), the composite z-score is -0.131 in test [1]; 0.0281 in test [2]; 0.0611 in test [3]; 0.523 in [5]; -0.0993 in test [6]; 0.187 in test [7]. For the same molecule, the composite z-score in [8] was 0.423; in test [9], 0.226; in [10], 1.41; in [11], 0.475; in [13], 0.156; in test [14], -0.0677. The composite z-score in test [15] is 0.476; in [16] it was -0.0748; in test [17], 0.0494; in test [18], 0.185; in test [19], 0.184; in [20], 0.0426. The results for the z-score in test [4] and in [12] were -0.888 (inactive) and -0.351, respectively.
Turning to `C[C@]1(C(=O)NCCN2CCOCC2)c2ccccc2C(=O)N(Cc2cc(F)cc(C(F)(F)F)c2)[C@H]1c1ccc(CO)cc1`, the composite z-score was 1.81 in test [1]; -0.0342 in test [2]; 0.841 in test [3]; -0.134 in test [5]; -0.626 in [6]; -1.01 in test [7]. Also, the composite z-score was -0.0362 in test [8]; -0.876 in test [9]; 0.59 in test [10]; 1.38 in test [11]; -1.37 in test [13]; -0.17 in [14]. Also, the composite z-score in test [15] is -1.02; in test [16], -0.148; in test [17], -0.0222; in test [18] it was -0.41; in [19], 1.88; in test [20] it was 2.4. Further, the z-score in [4] is -0.0156 (inactive); in test [12] it was -1.06.
On to `C=CCN1C(=O)[C@@]2(O[C@@H](CCO)[C@H]([Si](C)(C)c3ccc(OC)cc3)[C@H]2C)c2cc(N3CCOC3=O)ccc21`, for which the composite z-score in [1] was 0.392; in test [2], 0.0757; in [3] it was 0.213; in test [5], -0.0196; in test [6], 0.612; in test [7], -0.114. Moreover, the composite z-score is 0.0282 in test [8]; -0.381 in [9]; -0.171 in test [10]; 1.31 in test [11]; -0.135 in test [13]; 0.278 in test [14]. The composite z-score in test [15] was 0.444; in test [16], -0.0981; in test [17], -0.243; in test [18], -0.0239; in test [19], 0.878; in [20], 0.105. The z-score was -0.887 (inactive) in test [4] and -4.84 in test [12].
